{
  "source": "the supplement of paper PMC7261846",
  "note": "± gives the uncertainty stated by the source.",
  "data": [
    {"test_system": "Candida albicans SNY425 biofilm", "experiment": "biofilm OD600 with compound plus antifungal (OD600 (absorbance)); higher = more biofilm remaining", "conditions": "assay detail: sustained inhibition (compound + antifungal during 90-min adherence and 24-h growth)", "values": [
      {"smiles": "CCC[C@@]1(CCc2ccccc2)CC(O)=C([C@H](CC)c2cccc(NS(=O)(=O)c3ccc(C(F)(F)F)cn3)c2)C(=O)O1", "note": "[tipranavir] + C[C@@H]1[C@H](O)[C@@H](C)/C=C/C=C/C=C/C=C/C=C/C=C/C=C/[C@H](O[C@@H]2O[C@H](C)[C@@H](O)[C@H](N)[C@@H]2O)C[C@@H]2O[C@](O)(C[C@@H](O)C[C@@H](O)[C@H](O)CC[C@@H](O)C[C@@H](O)CC(=O)O[C@H]1C)C[C@H](O)[C@H]2C(=O)O [amphotericin B] (first compound 12.5 µM)", "biofilm OD600": "0.185 ± 0.0069"},
      {"smiles": "NCCCC[C@H](N[C@@H](CCc1ccccc1)C(=O)O)C(=O)N1CCC[C@H]1C(=O)O", "note": "[Lisinopril] + CC[C@H](C)C[C@H](C)CCCCCCCCC(=O)N[C@H]1C[C@@H](O)[C@@H](NCCN)NC(=O)[C@@H]2[C@@H](O)CCN2C(=O)[C@H]([C@H](O)CCN)NC(=O)[C@H]([C@H](O)[C@@H](O)c2ccc(O)cc2)NC(=O)[C@@H]2C[C@@H](O)CN2C(=O)[C@H]([C@@H](C)O)NC1=O [caspofungin] (first compound 12.5 µM)", "biofilm OD600": "0.178 ± 0.023"},
      {"smiles": "COC(=O)C[C@H](NC(=O)[C@H](C)NC(=O)[C@@H](NC(=O)OCc1ccccc1)C(C)C)C(=O)CF", "note": "+ OC(Cn1cncn1)(Cn1cncn1)c1ccc(F)cc1F [fluconazole] (first compound 12.5 µM)", "biofilm OD600": "0.12 ± 0.0089"},
      {"smiles": "C[C@]1(Cn2ccnn2)[C@H](C(=O)O)N2C(=O)C[C@H]2S1(=O)=O", "note": "[Tazobactam] + CC[C@H](C)C[C@H](C)CCCCCCCCC(=O)N[C@H]1C[C@@H](O)[C@@H](NCCN)NC(=O)[C@@H]2[C@@H](O)CCN2C(=O)[C@H]([C@H](O)CCN)NC(=O)[C@H]([C@H](O)[C@@H](O)c2ccc(O)cc2)NC(=O)[C@@H]2C[C@@H](O)CN2C(=O)[C@H]([C@@H](C)O)NC1=O [caspofungin] (first compound 12.5 µM)", "biofilm OD600": "0.181 ± 0.0097"}
    ]}
  ]
}
